# Test results as given in PubChem BioAssay (NCATS).
# Records with an inconclusive call do not appear. The source made the active and inactive calls. Calls come from the whole dose curve; as a rule, active = well fitted inhibition curve with a large enough effect; inconclusive = small, poorly fitted or top-dose-only effect; inactive = no such curve, though single readings can be large or run the other way. Positions of bridges follow the written chain, without caps; N, C: chain ends. Non-standard residues stand in square brackets, D forms with d. Residues, ends and D or L forms follow the SMILES beside them. ξ: configuration not given here. *: point of attachment. ξDab(CH2SO3H) = NC(CCNCS(=O)(=O)O)C(=O)O; Octanoyl(6-Me) = CCC(C)CCCCC(=O)*; Dab = NCC[CH](N)C(=O)O
# Tested on: Zika virus NS2B-NS3 protease (linked construct)
# Assay: 384 well plate NINDS Rhodamine confirmatory qHTS for Zika virus inhibitors (AID 1347164); note: nearly all actives have a fitted effect of over 65% in size
# Conditions: rhodamine-110 peptide substrate fluorescence; series mostly up to 1 mM
# Text: Description: Assay Submitters (PI): Avindra Nath, Ph.D., National Institute of Neurological Disorders and Stroke (NINDS), Bethesda, MD Radhakrishnan Padmanabhan, Ph.D., Georgetown University (GU), Washington D.C. Zika Virus causes congenital defects, including microcephaly and is associated with Guillain-Barre syndrome, eningoencephalitis and myelitis in infected adult. […] Using a target-based approach, we hope to establish a screening paradigm to uncover novel, cell-active NS2B-NS3 protease (Zika Virus) specific inhibitors from NCATS' collection of small molecules using qHTS. […] Four assay panel was created to identify potential Zika Virus inhibitors. Namely, (1) GU unlinked NS2B-NS3 AMC tagged protease qHTS, (2) GU unlinked NS2B-NS3 Rhodamine tagged protease qHTS, (3) NINDS linked NS2B-NS3 AMC tagged protease qHTS, (4) NINDS linked NS2B-NS3 Rhodamine tagged protease qHTS. Active compounds are validated using a secondary assay in 384 well plate format. Early Translation Branch (ETB) National Center for Advancing Translational Sciences (NCATS), Rockville, MD National Institute of Health (NIH), Bethesda, Maryland
# 384-well NINDS Rhodamine Assay: The protease was diluted to 7.5 nM, 40.9 nM, or 82 nM in assay buffer and dispensed into a 96-well PCR plate (Applied Biosystems); 20 or 22 microL was transferred to a black 384-well assay plate (final protease concentration of 5 nM, 30 nM, or 60 nM, respectively). Compounds (3 microL, 1 microM - 10 mM, DMSO) were diluted and transferred to the assay plate (final concentrations ranged from 100 nM to 1 mM). Compounds were incubated with protease for ~15 minutes. The substrate, Rhodamine 110 (Ac-LKRR-Rd; Genscript), was dissolved in DMSO to a concentration of 6 mM and further diluted into assay buffer to a working concentration of 180 microM, then dispensed into a 384-well preparation plate (Eppendorf). A multichannel repeat pipettor was used to add 3 or 5 microL of substrate to the assay plate to give a final concentration of 10 microM. The plate was incubated in the dark at room temperature. After 25 minutes, the fluorescence intensity (excitation: 485 nm, emission: 538 nm) was measured and normalized to no-enzyme and no-inhibitor controls. Aprotinin39 (VWR) was used as an intraplate control.
# Potency is the fitted concentration of half-maximal effect.
row,SMILES,Potency
1,O=C(COc1ccccc1C(=O)OCC(=O)Nc1cccc2ccccc12)Nc1ccc(Br)cc1,inactive
2,COC(=O)c1ccc([C@H]2Nc3ccc(S(=O)(=O)Nc4cccc(C)c4)cc3[C@H]3C=CC[C@H]32)cc1,158 µM (active)
3,O=C(O)c1ccccc1-c1c2cc(I)c(=O)c(I)c-2oc2c(I)c(O)c(I)cc12,inactive
4,O=c1c(-c2cc(O)c(O)c(O)c2)coc2cc(O)c(O)c(O)c12,126 µM (active)
5,Cc1ccn(-c2cc(Cl)ccc2[C@@H](Oc2cc(-c3ccc(C[C@H](N)C(=O)O)cc3)nc(N)n2)C(F)(F)F)n1,28.2 µM (active)
6,Cc1ccc2nc(-c3ccc(N=Nc4cc(S(=O)(=O)O)c5ccccc5c4O)cc3)sc2c1S(=O)(=O)O,15.8 µM (active)
7,Cc1ccc(NC(=O)c2ccc3c(O)c(S(=O)(=O)c4ccccc4)c(=O)[nH]c3c2)cc1Cl,44.7 µM (active)
8,O=C(Nc1cccc(C(=O)OCc2cc(=O)n3nc(C4CC4)sc3n2)c1)c1cccc(F)c1,17.8 µM (active)
9,CCC(C)CCCCC(=O)NC(CCNCS(=O)(=O)O)C(=O)NC(C(=O)NC(CCNCS(=O)(=O)O)C(=O)NC1CCNC(=O)C(C(C)O)NC(=O)C(CCNCS(=O)(=O)O)NC(=O)C(CCNCS(=O)(=O)O)NC(=O)C(CC(C)C)NC(=O)C(CC(C)C)NC(=O)C(CCNCS(=O)(=O)O)NC1=O)C(C)O (stereo not given) ({Octanoyl(6-Me)}-[ξDab(CH2SO3H)]T[ξDab(CH2SO3H)][Dab][ξDab(CH2SO3H)]LL[ξDab(CH2SO3H)][ξDab(CH2SO3H)]T; lactam 4-C; configuration not given here),3.55 µM (active)
10,CCN(Cc1cccc(S(=O)(=O)O)c1)c1ccc(C(=C2C=CC(=[N+](CC)Cc3cccc(S(=O)(=O)O)c3)C=C2)c2ccccc2S(=O)(=O)[O-])cc1,14.1 µM (active)
11,O=C(O)c1ccc2c(ccc3nn(-c4ccc(/C=C/c5ccc(-n6nc7ccc8cc(C(=O)O)ccc8c7n6)cc5[S+](=O)([O-])[O-])c([S+](=O)([O-])[O-])c4)nc32)c1,12.6 µM (active)
12,Clc1ccc(-c2nn3c(COc4cc(Cl)c(OCc5nnc6sc(-c7ccc(Cl)cc7)nn56)cc4Cl)nnc3s2)cc1,28.2 µM (active)
13,O=C(OCc1cc(=O)n2nc(C3CC3)sc2n1)c1ccc(NC(=O)c2ccccc2Cl)cc1,inactive
14,CC(=O)Oc1cc2c(c(C)c1OC(C)=O)CC=C1[C@@]2(C)CC[C@@]2(C)[C@H]3C[C@](C)(C(=O)O)CC[C@]3(C)CC[C@]12C,35.5 µM (active)
15,O=C1c2ccc(O)c(O)c2C(=O)c2c(O)ccc(O)c21,inactive
16,CCCCCCc1cc2cc(-c3cn4c(n3)sc3cc(OC)ccc34)c(=O)oc2cc1O,35.5 µM (active)
17,CCOc1ccc(S(=O)(=O)Nc2cc3c(C(=O)OCc4ccccc4)c(C)oc3c3ccccc23)cc1,316 µM (active)
18,CCOC(=O)c1ccc(N2C(=O)c3n[nH]c(-c4cccs4)c3C2c2ccc(Cl)cc2Cl)cc1 (stereo not given),44.7 µM (active)
19,O=C(O)CSc1nc2ccc(NC(=O)COc3ccc(Cl)cc3)cc2s1,28.2 µM (active)
20,Cc1cccc(C)c1NS(=O)(=O)c1ccc(NS(=O)(=O)c2ccc3c(c2)OCCO3)cc1,126 µM (active)

row,SMILES,Potency
1,CN(Cc1ccc(C(=O)O)cc1)c1ccc(OCc2c(-c3c(Cl)cccc3Cl)noc2C2CC2)nc1C(F)(F)F,6.31 µM (active)
2,CC(C)c1ccc(NC(=O)c2ccc3c(O)c(S(=O)(=O)c4ccccc4)c(=O)[nH]c3c2)cc1,28.2 µM (active)
3,CC(C)(C)c1ccc(S(=O)(=O)c2cnc(SCC(=O)Nc3ccc4c(c3)OCCO4)[nH]c2=O)cc1,31.6 µM (active)
4,COc1ccc(NS(=O)(=O)c2ccc(NS(=O)(=O)c3ccc4c(c3)OCCO4)cc2)cc1,141 µM (active)
5,CN(C)c1cc(CNCC(C)(C)C)c(O)c2c1C[C@H]1C[C@H]3[C@H](N(C)C)C(=O)C(C(N)=O)=C(O)[C@@]3(O)C(=O)C1=C2O,158 µM (active)
6,COC(=O)c1ccc([C@H]2Nc3ccc(S(=O)(=O)Nc4ccc(C)cc4)cc3[C@H]3C=CC[C@H]32)cc1,100 µM (active)
7,Nc1cc(N)c(N=Nc2ccc(S(=O)(=O)Nc3nccs3)cc2)cc1N=Nc1ccc(S(=O)(=O)Nc2nccs2)cc1,20 µM (active)
8,CC(C)CN1CC(COc2ccc3ccccc3c2)Oc2ccnc(-c3ccc(OCC(=O)O)cc3)c2C1=O (stereo not given),39.8 µM (active)
9,O=C(OCc1cc(=O)n2nc(C3CC3)sc2n1)c1ccc(NC(=O)c2ccccc2F)cc1,inactive
10,Cc1c(Cl)cccc1NS(=O)(=O)c1ccc(NS(=O)(=O)c2ccc3c(c2)OCCO3)cc1,39.8 µM (active)
11,O=C(O)c1ccc(O)c2ncc(N3CCCN(CCc4cccc5ccccc45)CC3)cc12,3.55 µM (active)
12,N#CC(C#N)=C(N)/C(C#N)=C/c1cc(O)c(O)c(O)c1,inactive
13,C=C1c2c(Cl)ccc(O)c2C(O)=C2C(=O)[C@]3(O)C(O)=C(C(N)=O)C(=O)[C@@H](N(C)C)[C@@H]3[C@@H](O)C12 (stereo not given in full),20 µM (active)
14,CC1CCN(C(c2ccc(F)cc2)c2ccc(C(C)C(=O)O)cc2-c2ccc(C(F)(F)F)cc2)CC1 (stereo not given),2.51 µM (active)
15,O=C(O)COc1ccc(-c2nccc3c2C(=O)N(Cc2cccc(C(F)(F)F)c2)CC(COc2cccc(F)c2)O3)cc1 (stereo not given),28.2 µM (active)
16,O=c1cc(-c2cc(O)c(O)c(O)c2)oc2cc(O)cc(O)c12,inactive
17,COc1ccc(NS(=O)(=O)c2ccc3c(c2)[C@H]2C=CC[C@H]2[C@@H](c2ccc(C(=O)O)cc2)N3)cc1,20 µM (active)
18,O=C(O)c1c(Sc2ccccc2)c2cc(Cl)ccc2n1Cc1ccc(Cl)cc1,22.4 µM (active)
19,O=C(O)c1cccc(-c2cccc(C(F)(F)F)c2)c1,501 µM (active)
20,O=C(OC1Cc2c(O)cc(O)cc2OC1c1cc(O)c(O)c(O)c1-c1c(C2Oc3cc(O)cc(O)c3CC2O)cc(O)c(O)c1O)c1cc(O)c(O)c(O)c1 (stereo not given),17.8 µM (active)
